In PubChem BioAssay (NCATS):
Inconclusive results are not listed. Activity calls are given as the source filed them. Calls follow the shape of the dose curve; as a rule, active = well fitted curve in the direction sought with a large enough effect; inconclusive = small, poorly fitted or top-dose-only effect, or another doubt; inactive = no such curve, though single readings can be large; an effect the other way counts as inactive or inconclusive.

Legend:
[1] = qHTS of pediatric cancer cell lines to identify multiple opportunities for drug repurposing: Primary screen for LAN-5 cells (AID 1347100); also: potency is read from the fitted curve at half-maximal effect
Outline: (§1)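 Viability after 48 h compound treatment at 37C, 500-1,000 cells/well, read as ATP luminescence with CellTiter-Glo. Primary screens used 11-point (MIPE, 0.78 nM-46 µM) or 8-point (NPC, 0.59 nM-46 µM) final concentrations; follow-up screens used 11-point dilutions.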

[2] = qHTS of pediatric cancer cell lines to identify multiple opportunities for drug repurposing: Primary screen for Rh18 cells (AID 1347102); also: nearly all actives have a fitted effect of over 65% in size; also: potency is read from the fitted curve at half-maximal effect
Outline: as §1

[3] = qHTS of pediatric cancer cell lines to identify multiple opportunities for drug repurposing: Primary screen for OHS-50 cells (AID 1347103); also: nearly all actives have a fitted effect of over 40% in size; also: potency is read from the fitted curve at half-maximal effect
Outline: (§2)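 Cells (500-1,000/well) rested 5 h, then received compounds for 48 h; metabolically active cells were measured by CellTiter-Glo luminescence. Final concentrations spanned up to 46 µM (MIPE, 11-point) or 0.59 nM-46 µM (NPC, 8-point) in primary screens, 11-point in follow-ups.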

[4] = qHTS of pediatric cancer cell lines to identify multiple opportunities for drug repurposing: Primary screen for RD cells (AID 1347104); also: nearly all actives have a fitted effect of over 55% in size; also: potency is read from the fitted curve at half-maximal effect
Outline: (§3)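 CRCs from 8- or 11-point titrations (lowest final 0.59 nM NPC, 0.78 nM MIPE). Cell viability: CellTiter-Glo after 48 h incubation, 15 min room-temperature development, luminescence imaging.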

[5] = qHTS of pediatric cancer cell lines to identify multiple opportunities for drug repurposing: Primary screen for control Hh wild type fibroblast cells (AID 1347106);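 also: series mostly up to about 46 µM; a drop in luminescence marks cytotoxicity and a rise apparent proliferation; nearly all actives have a fitted effect of over 55% in size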
Outline: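 Cells (500-1,000/well) in growth media were settled 5 h at 37 degrees C, then given compounds for 48 h. Viability was read as CellTiter-Glo luminescence. Primary runs used MIPE at 11 points (0.78 nM-46 µM) and NPC at 8 points (0.59 nM-46 µM); follow-ups used 11 points.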

[6] = qHTS of pediatric cancer cell lines to identify multiple opportunities for drug repurposing: Primary screen for Rh41 cells (AID 1347108); also: nearly all actives have a fitted effect of over 70% in size; also: potency is read from the fitted curve at half-maximal effect
Outline: as §3

[7] = qHTS of pediatric cancer cell lines to identify multiple opportunities for drug repurposing: Confirmatory screen for NB1643 cells (AID 1347109); also: nearly all actives have a fitted effect of over 45% in size; also: potency is read from the fitted curve at half-maximal effect
Outline: as §1

[8] = qHTS of pediatric cancer cell lines to identify multiple opportunities for drug repurposing: Confirmatory screen for A673 cells (AID 1347110); also: potency is read from the fitted curve at half-maximal effect; nearly all actives have a fitted effect of over 65% in size
Outline: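 Viability was read as ATP luminescence (CellTiter-Glo) after 48 h of compound exposure at 37 C in A673 cells seeded at 500-1,000/well. Titrations reached 46 uM final, with 11 points in the confirmatory screen. Concentration-response curves were fitted directly.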

[9] = qHTS of pediatric cancer cell lines to identify multiple opportunities for drug repurposing: Confirmatory screen for SK-N-MC cells (AID 1347111);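 also: potency is read from the fitted curve at half-maximal effect; cells exposed to compound for 48 h before the readout; nearly all actives have a fitted effect of over 70% in size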
Outline: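 SK-N-MC cells at 500-1,000 cells/well in growth media were pre-incubated 5 h, then exposed to compounds at 11-point dilutions for 48 h at 37 degrees C, 5% CO2. Viability was read as CellTiter-Glo luminescence.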

[10] = qHTS of pediatric cancer cell lines to identify multiple opportunities for drug repurposing: Confirmatory screen for BT-12 cells (AID 1347112); also: nearly all actives have a fitted effect of over 55% in size; also: potency is read from the fitted curve at half-maximal effect
Outline: as §1

[11] = qHTS of pediatric cancer cell lines to identify multiple opportunities for drug repurposing: Confirmatory screen for LAN-5 cells (AID 1347113); also: potency is read from the fitted curve at half-maximal effect; nearly all actives have a fitted effect of over 65% in size
Outline: as §1

[12] = qHTS of pediatric cancer cell lines to identify multiple opportunities for drug repurposing: Confirmatory screen for NB-EBc1 cells (AID 1347115); also: nearly all actives have a fitted effect of over 45% in size; also: potency is read from the fitted curve at half-maximal effect
Outline: as §1

[13] = qHTS of pediatric cancer cell lines to identify multiple opportunities for drug repurposing: Confirmatory screen for SJ-GBM2 cells (AID 1347116); also: potency is read from the fitted curve at half-maximal effect; nearly all actives have a fitted effect of over 60% in size
Outline: (§4)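 Viability measured as metabolically active cells via CellTiter-Glo luminescence following 48 hours of compound exposure, 11-point dilutions in confirmatory testing. 500-1,000 cells/well plated 5 hours before dosing; controls were DMSO and 2.3 µM bortezomib.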

[14] = qHTS of pediatric cancer cell lines to identify multiple opportunities for drug repurposing: Confirmatory screen for BT-37 cells (AID 1347117); also: potency is read from the fitted curve at half-maximal effect; nearly all actives have a fitted effect of over 55% in size
Outline: as §1

[15] = qHTS of pediatric cancer cell lines to identify multiple opportunities for drug repurposing: Primary screen for BT-12 cells (AID 1347101); also: nearly all actives have a fitted effect of over 25% in size; also: potency is read from the fitted curve at half-maximal effect
Outline: as §2

[16] = qHTS of pediatric cancer cell lines to identify multiple opportunities for drug repurposing: Primary screen for MG 63 (6-TG R) cells (AID 1347105); also: nearly all actives have a fitted effect of over 50% in size; also: potency is read from the fitted curve at half-maximal effect
Outline: as §3

[17] = qHTS of pediatric cancer cell lines to identify multiple opportunities for drug repurposing: Primary screen for Rh30 cells (AID 1347107); also: series mostly up to about 46 µM; nearly all actives have a fitted effect of over 75% in size
Outline: as §1

[18] = qHTS of pediatric cancer cell lines to identify multiple opportunities for drug repurposing: Confirmatory screen for DAOY cells (AID 1347114); also: potency is read from the fitted curve at half-maximal effect; nearly all actives have a fitted effect of over 65% in size
Outline: as §4

[19] = qHTS of pediatric cancer cell lines to identify multiple opportunities for drug repurposing: Primary screen for NB1643 cells (AID 1347099); also: nearly all actives have a fitted effect of over 50% in size; also: potency is read from the fitted curve at half-maximal effect
Outline: as §3

Measured: Potency

COc1c(OCCCN2CCOCC2)ccc2c3n(c(=NC(=O)c4cnc(N)nc4)nc12)CCN3
inactive: [5] | [10]
active: [1] 0.407 µM | [2] 0.0812 µM | [3] 0.0211 µM | [4] 0.0724 µM | [6] 0.102 µM | [7] 2.29 µM | [8] 1.02 µM | [9] 1.02 µM | [11] 0.644 µM | [12] 2.57 µM | [13] 2.04 µM | [14] 6.44 µM

C[C@@H]1CN(CC(=O)Nc2ccc3c(c2)Cc2cccc(-c4cc(=O)cc(N5CCOCC5)o4)c2S3)C[C@H](C)O1
inactive: [5]
active: [1] 18.7 µM | [2] 18.7 µM | [3] 21.7 µM

C[C@]12CC[C@H](O)CC1=CCC1C2CC[C@]2(C)C(n3cnc4ccccc43)=CCC12 (some centres undefined)
inactive: [15] | [4] | [16] | [5] | [17]

COC(=O)C[C@](O)(CCCC(C)(C)O)C(=O)O[C@@H]1C(OC)=C[C@]23CCCN2CCc2cc4c(cc2[C@H]13)OCO4
inactive: [1] | [15] | [2] | [3] | [4] | [16] | [5]

CN[C@H]1CCc2cc(OC)c(OC)c(OC)c2-c2ccc(OC)c(=O)cc21
active: [1] 0.0023 µM | [3] 0.0015 µM | [8] 0.104 µM | [10] 0.147 µM | [18] 0.0465 µM
inactive: [16] | [17]

Cc1c(NC(=O)OC[C@@H]2COCCN2)cn2ncnc(Nc3ccc4c(cnn4Cc4cccc(F)c4)c3)c12
active: [1] 20.9 µM | [16] 0.187 µM | [8] 18.5 µM | [10] 26.1 µM | [18] 20.8 µM | [14] 18.5 µM
inactive: [5] | [7] | [12]

Nc1nc(Nc2ccc(S(N)(=O)=O)cc2)nn1C(=O)c1c(F)cccc1F
active: [15] 13.7 µM | [4] 11.8 µM | [6] 14.8 µM
inactive: [2] | [17]

CN1CC[C@@H](c2c(O)cc(O)c3c(=O)cc(-c4ccccc4Cl)oc23)[C@@H](O)C1
inactive: [17] | [12]
active: [15] 0.122 µM | [3] 0.122 µM | [4] 0.235 µM | [16] 0.148 µM | [6] 0.296 µM | [7] 0.261 µM | [8] 0.522 µM | [9] 0.414 µM | [10] 0.737 µM | [11] 0.465 µM | [13] 0.369 µM | [14] 0.414 µM

O=C(O)C1(Cc2cccc(Nc3nccs3)n2)CCC(Oc2cccc(Cl)c2F)CC1 (centres undefined)
inactive: [19] | [4] | [5] | [6]
active: [3] 0.544 µM | [16] 18.7 µM

Cc1ccc2nc(NC(=O)CSc3nc4c(c(=O)n3-c3ccccc3)SCC4)sc2c1
active: [1] 14.8 µM | [3] 13.7 µM | [6] 14.8 µM | [8] 1.04 µM | [9] 11.7 µM | [10] 3.29 µM

Cc1cc(C(=O)N2CCN(c3cccc(Cl)c3)CC2)n(-c2ccccc2)n1
inactive: [2] | [17]
active: [1] 0.743 µM | [3] 1.37 µM | [6] 2.35 µM | [8] 2.33 µM | [9] 2.61 µM | [18] 0.928 µM | [14] 5.22 µM

COc1ccc2c(c1)CC[C@@H](CN(C)CC(=O)O)[C@H]2c1ccccc1
inactive: [17]
active: [1] 1.05 µM | [3] 4.32 µM | [16] 2.96 µM | [6] 5.9 µM

Cc1cccc(C=NNc2cc(N3CCOCC3)nc(OCCc3ccccn3)n2)c1
inactive: [16] | [5]
active: [19] 16.6 µM | [3] 24.3 µM

COc1ccc(C=Cc2cc(OC)c(OC)c(OC)c2)cc1O
inactive: [4] | [16] | [5] | [17]
active: [1] 0.001 µM | [3] 0.001 µM | [8] 0.0185 µM | [9] 0.0165 µM | [11] 0.0522 µM | [18] 0.0737 µM | [12] 0.0147 µM | [14] 0.0147 µM

CC(C)Nc1cc(C(F)(F)F)cc2nc(NC(=O)c3cccnc3)nn12
inactive: [1] | [15] | [2] | [3] | [16] | [17] | [6]
